GIRK2 activator: Activators of human GIRK2-containing channels | P48051 | HEK293 GIRK2/NPY4 cells, thallium flux fluorescence | activation (% efficacy), % for hits at 37.5 µM | 34,000 tested, under 10 active;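 active = primary screen hit, no activity in plain HEK293 cells, and in GIRK2-only cells above 5% efficacy rising with concentration; inactive = the rest, including fluorescent compounds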;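 note: efficacy is normalized control-subtracted fluorescence 15 s after thallium addition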
AMPAR-TARP mod: modulates AMPAR-stargazin complexes. actives 3.5% (n = 40,000). HEK293 GluA2+stargazin, membrane potential dye (FDSS), glutamate EC50; hits were called plate by plate, in both directions. calls only at 30 µM. O88602+P19491;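 active = any of four per-well response measures lying three or more SD from its plate-wide compound average, in either direction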
Starred values were filed as active, the others as inactive; i = inactive; . = not tested or not shown; + = active, no number. The full list was thinned out, with hits kept by preference.

SMILES	GIRK2 activator	AMPAR-TARP mod
CCOc1ccc(CC(=O)N2CCN(CCn3ccnc3)CC2)cc1	i	.
CN(C)c1ccc(/C=C2\CC3C4CCC5CCCCC5(C)C4CCC3(C)C2=O)cc1 (stereo not drawn)	.	i
CC(C)c1ccc(/C=C2\Oc3cc(OC(=O)N(C)C)ccc3C2=O)cc1	.	i
c1nc(N2CCNCC2)c2cn[nH]c2n1	i	+
COc1cccc(/C=C2\Oc3cc(OC(=O)N(C)C)ccc3C2=O)c1	.	i
Cc1ccc(NC(=O)NCC2CCN(C(=O)Oc3ccccc3)CC2)cc1C	i	+
Cc1ccc(Cl)cc1S(=O)(=O)NCC#CCN(C)C	.	i
COc1ccc(NC2(C#N)CCCCC2)cc1	i	+
CN(C)C(=O)Oc1ccc2c(c1)O/C(=C\c1c(F)cccc1Cl)C2=O	.	i

Screens: PubChem BioAssay, several laboratories
